In PubChem BioAssay AID1706 (The Scripps Research Institute Molecular Screening Center, 2009):
The whole screen tested about 290,000 compounds, of which about 400 (0.14%) were called active. The sample as a whole holds a higher share of actives than the screen did. A number with no mark means an inactive call. Rule as the data show it: active = inhibition above about 12%; inactive = the rest.

Target: Replicase polyprotein 1ab (Severe acute respiratory syndrome coronavirus) (UniProt P0C6X7)
Test: blockers of SARS 3CLpro peptide cleavage – biochemical, quenched FRET, primary screen (AID 1706)
Conditions: recombinant SARS-CoV 3CLpro, at 6 µM, stronger effect = higher value

Going from C[C@H](NC(=O)C1CC(=O)N(c2ccc3c(c2)OCCO3)C1)C(=O)N1CCC(C(=O)O)CC1 (stereo not given in full) to O=C(c1c(F)cccc1Cl)N1CCN(S(=O)(=O)c2ccc3c(c2)OCCCO3)CC1, the inhibition falls from 2.21% to -1.16%.

Compared with CCOC(CNC(=O)C(=O)NCC(c1ccco1)N1CCN(c2ccc(OC)cc2)CC1)OCC (stereo not given), Cc1c(C(=O)NCC(c2ccco2)N2CCCC2)oc2ccc(Cl)cc12 (stereo not given) is higher in inhibition: -3.43% for the first, -1.9% for the second.

First: Cc1c(C(=O)NCCN2CCOCC2)sc2nc(-c3ccc(F)cc3)cn12
Second: O=C(Cc1ccc(Br)cc1)NCCN1CCOCC1
The inhibition of the first is higher: 3.35% for the first, -3.15% for the second.

Going from Cc1ccc(NS(=O)(=O)c2ccc3c(c2)oc(=O)n3C)c(C)c1 to COc1cccc(CNC(=O)CN(C)S(=O)(=O)c2ccc3c(c2)c(=O)n(C)c(=O)n3C)c1, the inhibition falls from 8.19% to 0.08%.

Going from CC1(C)N=C(c2ccccn2)C(C)(C)N1O to Cc1cccc[n+]1CC(=O)c1ccccc1, the inhibition rises from -1.96% to 3.16%.

Compared with COc1ccc([N+](=O)[O-])cc1NCC(=O)c1ccc(C)cc1, COc1ccc(C)cc1N(CC(=O)NC(C)c1ccccc1)S(C)(=O)=O (stereo not given) is lower in inhibition: -0.37% for the first, -1.09% for the second.

Going from O=c1[nH]c(/C=C\c2cccc(C(F)(F)F)c2)nc(O)c1[N+](=O)[O-] to O=C(/C=C/c1ccc(F)cc1)Nc1cccc(S(=O)(=O)Nc2cccc(C(F)(F)F)c2)c1, the inhibition rises from -0.63% to 5.74%.

Going from COc1ccc(C(CNC(=O)c2cc3c(s2)CCCC3)N2CCOCC2)cc1 (stereo not given) to Cc1ccc(OCC(=O)Nc2cccc3c2CCCC3)cc1C, the inhibition falls from 0.58% to -0.37%.

First: N#Cc1ncc(C(F)(F)F)cc1Oc1cccnc1
Second: COc1cccc(C(=O)NC(=O)Nc2nc(C)cc(C(F)(F)F)n2)c1
The inhibition of the first is higher: 4% for the first, -0.93% for the second.

Compared with COc1cccc(CN(C)CC(O)COC(c2ccccc2)c2ccccc2C)c1 (stereo not given), COCCNC(=O)C(c1ccc(C)o1)N(Cc1ccccc1)C(=O)Cn1nnc2ccccc21 (stereo not given) is higher in inhibition: -1.74% for the first, 0.75% for the second.

First: CCCCCCCCCCCCN1C(=O)CSC1c1cccnc1 (stereo not given)
Second: O=C1CCCCN1CCCC(=O)N1CCCC(Nc2ccc(F)cc2)C1 (stereo not given)
The inhibition of the first is higher: 0.63% for the first, -2.27% for the second.

First: Cn1nc(-c2ccc(N3CCOCC3)c(NC(=O)c3ccccc3)c2)c2ccccc2c1=O
Second: Cc1ccc2c(c1)sc1ncc(NC(=O)c3ccccc3)c(=O)n12
The inhibition of the first is lower: -4% for the first, -0.46% for the second.

Compared with Cc1ccc(CNC(=O)C2(C(F)(F)F)C/C(=C\Cc3ccccc3)CCCO2)o1 (stereo not given), CCN(CC(=O)NCC(=O)Nc1cccc(C)c1C)Cc1ccccc1 is lower in inhibition: 2.14% for the first, -2.94% for the second.

Going from CC(=O)N1CCCc2cc(S(=O)(=O)N3CCCC(C(=O)N4CCN(c5cccc(Cl)c5)CC4)C3)ccc21 (stereo not given) to CCN1CCN(C(=O)C2CCCN(S(=O)(=O)c3ccc(OC)c(OC)c3)C2)CC1 (stereo not given), the inhibition falls from -4.69% to -7.47%.

Compared with COc1cccc(N(C(=O)CNC(=O)c2ccco2)C(C(=O)NC2CCCCC2)c2cccnc2)c1 (stereo not given), O=C(NC1CCCC1)C(c1ccco1)N(C(=O)c1ccco1)c1ccc(F)cc1 (stereo not given) is lower in inhibition: 0.2% for the first, -3.74% for the second.

Going from CS(=O)(=O)N(CC(=O)N1CCOCC1)c1cccc(Cl)c1Cl to CC(=O)c1cccc(NC(=S)N2CCCC2)c1, the inhibition falls from 10.7% to 0.53%.

Going from COc1ccc(C(C(=O)NCC2CCCO2)N(C(=O)Cn2nnc3ccccc32)c2ccc(NC(C)=O)cc2)cc1OC (stereo not given) to COc1ccc(C(C(=O)NC(C)(C)C)N(C(=O)Cn2nnc3ccccc32)c2ccc(C(C)=O)cc2)cc1O (stereo not given), the inhibition falls from 11.5% to 3.87%.

Going from CN1CN(C)c2ccc([N+](=O)[O-])c3cccc1c23 to Cc1ccc2c(c1)C1CN(C)CCC1N2S(=O)(=O)c1ccc(Oc2ccc([N+](=O)[O-])cc2)cc1 (stereo not given), the inhibition falls from 2.09% to 0.21%.

Compared with CCOC(=O)c1ccc(-n2c(CCC(=O)O)ccc2-c2ccccc2)cc1, Cc1cccc(OCC(=O)Nc2ccc(C(=O)O)cc2NC(=O)COc2cccc(C)c2)c1 is higher in inhibition: 3.33% for the first, 6.23% for the second.

Going from CC(C)c1c(C(=O)N/N=C/c2ccc(-c3ccccc3)cc2)nnn1-c1nonc1N to COc1cccc(Cn2cc(/C=N/NC(=O)c3cc(O)cc(O)c3)c3ccccc32)c1, the inhibition rises from 1.56% to 6.16%.

Going from c1ccc2c(-c3nn4nnnc4c4ccccc34)cccc2c1 to O=C(NCc1ccco1)C(c1ccncc1)N(C(=O)Cn1nnc2ccccc21)c1ccccc1 (stereo not given), the inhibition rises from -0.16% to 1.89%.

Compared with COC(=O)c1ccc(COC(=O)c2cnc(Cl)c(Cl)c2)cc1, COc1ccc2cc(CCl)c(Cl)nc2c1 is lower in inhibition: 7.32% for the first, -3.78% for the second.

Compared with COc1ccc(C(=O)NC(=S)N2CCNC(=O)C2CC(=O)OC(C)C)cc1 (stereo not given), CC(=O)N1CCN(C(=O)C2(NC(=O)Nc3ccc(C)cc3)CCCCC2)CC1 is lower in inhibition: 0.58% for the first, -11.2% for the second.

First: CC(=O)Nc1ccc(NC(=O)C2CCCN2S(=O)(=O)c2cccc(C(F)(F)F)c2)cc1 (stereo not given)
Second: CCNS(=O)(=O)c1ccc(NC(=O)Nc2cccc(C(F)(F)F)c2)cc1
The inhibition of the first is lower: -4.86% for the first, -1.22% for the second.

First: Cc1ccc(S(=O)(=O)N(CC(=O)NCc2ccco2)c2ccccc2C)cc1
Second: Cc1cc(-c2ccc(S(=O)(=O)N3CCN(c4cccc(C(F)(F)F)c4)CC3)s2)on1
The inhibition of the first is lower: -1.63% for the first, 10.1% for the second.

With CC(C)c1ccc(N(C(=O)c2ccco2)C(C(=O)NC2CCCC2)c2cccnc2)cc1 (stereo not given) the inhibition was 50.8% (active).
In the case of CCC(C)(C)NC(=O)C(c1ccc(O)cc1)N(C(=O)Cn1nnc2ccccc21)c1ccc(NC(C)=O)cc1 (stereo not given), the inhibition was 27.5% (active).
For Cc1ccc(OCC(=O)Nc2ccc(C(=O)O)cc2NC(=O)COc2ccc(C)c(C)c2)cc1C, the inhibition was 14.3% (active).
In the case of Cc1oc2c(F)c(F)c(F)c(F)c2c1S(=O)(=O)Nc1cccc(C(F)(F)F)c1, the inhibition was 17.6% (active).
For COc1ccccc1N(C(=O)Cn1nnc2ccccc21)C(C(=O)NCc1ccco1)c1ccc(C)o1 (stereo not given), the inhibition was 20.2% (active).
